# From PubChem BioAssay AID1159580 (chemical genetic matrix, 2015)
# About 2,000 (36%) of roughly 5,500 compounds were called active. About 18% were inconclusive and are not listed. Some of the results follow. Unmarked numbers belong to inactive results. No stated cut-off is given here; in the data, active means normalized growth mostly below about 0.91 (no sharp cut-off); inconclusive means no clear call, values can overlap the other calls; inactive means mostly above about 0.92.
# Assay: chemical genetic growth profiling, strain panel (AID 1159580);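 further: tested at 20 µM; growth read once vehicle control cultures reached saturation at 30 °C; 1 = growth at the plate median or of vehicle wells; lower values mean less growth of the strain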
# Settings: growth OD
compound,measurement,setting,value
CC1=CC(=O)C(C(C)C)=CC1=O,normalized growth,"S. cerevisiae deletion strains, locus YJR066W, strain TOR1, active compounds read low",0.903
same,normalized growth,"S. cerevisiae deletion strains, locus YKL009W, strain mrt4, active compounds read low",0.936
same,normalized growth,"S. cerevisiae deletion strains, locus YKL068W, active compounds read low",0.961
same,normalized growth,"S. cerevisiae deletion strains, locus YKL085W, strain MDH1 (second series), active compounds read low",0.965
same,normalized growth,"S. cerevisiae deletion strains, locus YKL085W, strain MDH1, active compounds read low",0.965
same,normalized growth,"S. cerevisiae deletion strains, locus YKL160W, strain elf1, active compounds read low",0.951
same,normalized growth,"S. cerevisiae deletion strains, locus YKL190W, strain CNB1, active compounds read low",0.946
same,normalized growth,"S. cerevisiae deletion strains, locus YKR001C, strain vps1, active compounds read low",0.727 (active)
same,normalized growth,"S. cerevisiae deletion strains, locus YKR026C, strain gcn3, active compounds read low",0.903 (active)
same,normalized growth,"S. cerevisiae deletion strains, locus YKR091W, strain srl3, active compounds read low",0.999
same,normalized growth,"S. cerevisiae deletion strains, locus YLL001W, strain dnm1, active compounds read low",1.01
same,normalized growth,"S. cerevisiae deletion strains, locus YLL026W, active compounds read low",0.838 (active)
same,normalized growth,"S. cerevisiae deletion strains, locus YLL041C, strain sdh2, active compounds read low",0.95
same,normalized growth,"S. cerevisiae deletion strains, locus YLR027C, strain aat2, active compounds read low",0.638 (active)
same,normalized growth,"S. cerevisiae deletion strains, locus YLR039C, strain RIC1, active compounds read low",0.691
same,normalized growth,"S. cerevisiae deletion strains, locus YLR058C, strain SHM2, active compounds read low",0.946
same,normalized growth,"S. cerevisiae deletion strains, locus YLR102C, strain apc9, active compounds read low",0.95
same,normalized growth,"S. cerevisiae deletion strains, locus YLR113W, strain HOG1, active compounds read low",0.986
same,normalized growth,"S. cerevisiae deletion strains, locus YLR221C, strain rsa3, active compounds read low",0.355 (active)
same,normalized growth,"S. cerevisiae deletion strains, locus YLR258W, strain gsy2, active compounds read low",0.902 (active)
same,normalized growth,"S. cerevisiae deletion strains, locus YLR262C, strain YPT6 (second series), active compounds read low",0.724 (active)
same,normalized growth,"S. cerevisiae deletion strains, locus YLR262C, strain YPT6, active compounds read low",0.643
same,normalized growth,"S. cerevisiae deletion strains, locus YLR268W, strain sec22, active compounds read low",0.764 (active)
same,normalized growth,"S. cerevisiae deletion strains, locus YLR320W, strain mms22, active compounds read low",0.721 (active)
same,normalized growth,"S. cerevisiae deletion strains, locus YLR330W, strain CHS5, active compounds read low",0.648 (active)
same,normalized growth,"S. cerevisiae deletion strains, locus YLR342W, strain FKS1 (second series), active compounds read low",0.749 (active)
same,normalized growth,"S. cerevisiae deletion strains, locus YLR342W, strain FKS1, active compounds read low",1.01
same,normalized growth,"S. cerevisiae deletion strains, locus YLR357W, strain rsc2, active compounds read low",0.632 (active)
same,normalized growth,"S. cerevisiae deletion strains, locus YLR370C, strain arc18, active compounds read low",1.01
same,normalized growth,"S. cerevisiae deletion strains, locus YLR371W, strain rom2, active compounds read low",0.715 (active)
same,normalized growth,"S. cerevisiae deletion strains, locus YLR384C, strain iki3, active compounds read low",0.987
same,normalized growth,"S. cerevisiae deletion strains, locus YLR418C, strain cdc73, active compounds read low",0.54 (active)
same,normalized growth,"S. cerevisiae deletion strains, locus YML016C, strain PPZ1, active compounds read low",0.978
same,normalized growth,"S. cerevisiae deletion strains, locus YML032C, strain rad52, active compounds read low",0.89 (active)
same,normalized growth,"S. cerevisiae deletion strains, locus YML120C, strain ndi1, active compounds read low",0.13 (active)
same,normalized growth,"S. cerevisiae deletion strains, locus YML124C, strain tub3, active compounds read low",0.943
same,normalized growth,"S. cerevisiae deletion strains, locus YMR058W, strain fet3, active compounds read low",0.759 (active)
same,normalized growth,"S. cerevisiae deletion strains, locus YMR078C, strain ctf18, active compounds read low",0.912
same,normalized growth,"S. cerevisiae deletion strains, locus YMR125W, strain sto1, active compounds read low",0.397 (active)
same,normalized growth,"S. cerevisiae deletion strains, locus YMR129W, active compounds read low",0.839 (active)
same,normalized growth,"S. cerevisiae deletion strains, locus YMR205C, strain PFK2, active compounds read low",0.868 (active)
same,normalized growth,"S. cerevisiae deletion strains, locus YMR223W, strain ubp8, active compounds read low",0.847 (active)
same,normalized growth,"S. cerevisiae deletion strains, locus YMR231W, strain pep5, active compounds read low",1.01
same,normalized growth,"S. cerevisiae deletion strains, locus YMR307W, strain GAS1, active compounds read low",0.49 (active)
same,normalized growth,"S. cerevisiae deletion strains, locus YNL067W, strain RPL9B, active compounds read low",0.925
same,normalized growth,"S. cerevisiae deletion strains, locus YNL071W, strain lat1, active compounds read low",0.274 (active)
same,normalized growth,"S. cerevisiae deletion strains, locus YNL183C, strain NPR1, active compounds read low",0.892
same,normalized growth,"S. cerevisiae deletion strains, locus YNL209W, strain ssb2, active compounds read low",1
same,normalized growth,"S. cerevisiae deletion strains, locus YNL233W, strain BNI4, active compounds read low",0.657 (active)
same,normalized growth,"S. cerevisiae deletion strains, locus YNL248C, strain rpa49, active compounds read low",0.409 (active)
same,normalized growth,"S. cerevisiae deletion strains, locus YNL250W, strain rad50, active compounds read low",0.972
same,normalized growth,"S. cerevisiae deletion strains, locus YNL271C, strain bni1, active compounds read low",0.917 (active)
same,normalized growth,"S. cerevisiae deletion strains, locus YNL298W, strain CLA4, active compounds read low",0.899 (active)
same,normalized growth,"S. cerevisiae deletion strains, locus YNL307C, strain MCK1, active compounds read low",0.589 (active)
same,normalized growth,"S. cerevisiae deletion strains, locus YNL322C, strain KRE1 (second series), active compounds read low",0.876 (active)
same,normalized growth,"S. cerevisiae deletion strains, locus YNR049C, strain mso1, active compounds read low",0.986
same,normalized growth,"S. cerevisiae deletion strains, locus YNR052C, strain pop2, active compounds read low",0.922
same,normalized growth,"S. cerevisiae deletion strains, locus YOL012C, strain htz1",0.626
same,normalized growth,"S. cerevisiae deletion strains, locus YOL147C, strain pex11, active compounds read low",0.872 (active)
same,normalized growth,"S. cerevisiae deletion strains, locus YOR001W, strain rrp6, active compounds read low",0.664 (active)
same,normalized growth,"S. cerevisiae deletion strains, locus YOR061W, strain CKA2, active compounds read low",0.98
same,normalized growth,"S. cerevisiae deletion strains, locus YOR069W, strain VPS5, active compounds read low",0.961
same,normalized growth,"S. cerevisiae deletion strains, locus YOR070C, strain gyp1, active compounds read low",0.976
same,normalized growth,"S. cerevisiae deletion strains, locus YOR080W, strain dia2, active compounds read low",0.999
same,normalized growth,"S. cerevisiae deletion strains, locus YOR083W, strain WHI5, active compounds read low",0.904
same,normalized growth,"S. cerevisiae deletion strains, locus YOR106W, strain vam3, active compounds read low",0.72 (active)
same,normalized growth,"S. cerevisiae deletion strains, locus YOR136W, strain idh2, active compounds read low",0.924
same,normalized growth,"S. cerevisiae deletion strains, locus YOR144C, strain elg1, active compounds read low",0.916 (active)
same,normalized growth,"S. cerevisiae deletion strains, locus YOR184W, strain ser1, active compounds read low",0.686 (active)
same,normalized growth,"S. cerevisiae deletion strains, locus YOR231W, strain MKK1, active compounds read low",0.967
same,normalized growth,"S. cerevisiae deletion strains, locus YOR265W, strain rbl2, active compounds read low",0.997
same,normalized growth,"S. cerevisiae deletion strains, locus YOR270C, strain vph1, active compounds read low",0.777
same,normalized growth,"S. cerevisiae deletion strains, locus YOR290C, strain snf2, active compounds read low",0.844 (active)
same,normalized growth,"S. cerevisiae deletion strains, locus YOR316C, strain cot1, active compounds read low",0.949
same,normalized growth,"S. cerevisiae deletion strains, locus YPL051W, strain arl3, active compounds read low",0.886 (active)
same,normalized growth,"S. cerevisiae deletion strains, locus YPL078C, strain atp4, active compounds read low",0.912
same,normalized growth,"S. cerevisiae deletion strains, locus YPL106C, strain sse1, active compounds read low",0.923
same,normalized growth,"S. cerevisiae deletion strains, locus YPL240C, strain hsp82, active compounds read low",0.837 (active)
same,normalized growth,"S. cerevisiae deletion strains, locus YPL241C, strain CIN2, active compounds read low",0.925 (active)
same,normalized growth,"S. cerevisiae deletion strains, locus YPL256C, strain CLN2, active compounds read low",0.964
same,normalized growth,"S. cerevisiae deletion strains, locus YPR119W, strain clb2, active compounds read low",0.938
same,normalized growth,"S. cerevisiae deletion strains, locus YPR141C, strain kar3, active compounds read low",0.941
same,normalized growth,"S. cerevisiae deletion strains, locus YPR163C, strain tif3, active compounds read low",0.725 (active)
same,normalized growth,"S. cerevisiae deletion strains, locus YPR167C, strain met16, active compounds read low",0.916 (active)
same,normalized growth,"S. cerevisiae deletion strains, strain wtn01, active compounds read low",0.797 (active)
same,normalized growth,"S. cerevisiae strains, strain wild type, active compounds read low",0.579 (active)
